# Experimental data: the supplement of paper PMC6555819
# What was measured:
# Test in all cases: PBM binding z-score (relative to random genomic background probes); higher = stronger binding; sequences stand for … in GC…GCGATTGACAGCGTAGAATGAAGG
# [1] = test system: FXR:RXRa (NR concentration 270 nM, RXRa partner concentration 90 nM)
# Summary of the method: (§1)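 Each nuclear receptor dimer, without ligand, was incubated for 1 h on custom Agilent 4×180K protein-binding microarrays. Binding was detected with antibodies against each partner (one per run), and scanned fluorescence was regression-normalized. The binding z-scores are referenced to random human genomic background probes.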
# [2] = test system: LXRa:RXRa (NR concentration 270 nM, RXRa partner concentration 90 nM)
# Summary of the method: as §1
# [3] = test system: LXRa homodimer (NR concentration 270 nM)
# Summary of the method: as §1
# [4] = test system: LXRb:RXRa (NR concentration 270 nM, RXRa partner concentration 90 nM)
# Summary of the method: as §1
# [5] = test system: LXRb homodimer (NR concentration 270 nM)
# Summary of the method: as §1
# [6] = test system: PPARa:RXRa (NR concentration 270 nM, RXRa partner concentration 90 nM)
# Summary of the method: as §1
# [7] = test system: PPARg:RXRa (NR concentration 180 nM, RXRa partner concentration 90 nM)
# Summary of the method: as §1
# [8] = test system: PPARg:RXRa 270nM:90nM, anti-RXR (NR concentration 270 nM, RXRa partner concentration 90 nM)
# Summary of the method: as §1
# [9] = test system: PPARg:RXRa 30nM:10nM, anti-RXR (NR concentration 30 nM, RXRa partner concentration 10 nM)
# Summary of the method: as §1
# [10] = test system: PPARg:RXRa 90nM:30nM, anti-RXR (NR concentration 90 nM, RXRa partner concentration 30 nM)
# Summary of the method: as §1
Sequence,PBM binding z-score [1],PBM binding z-score [2],PBM binding z-score [3],PBM binding z-score [4],PBM binding z-score [5],PBM binding z-score [6],PBM binding z-score [7],PBM binding z-score [8],PBM binding z-score [9],PBM binding z-score [10]
ATGGAAAGGTCGAAGGTGAGTATACCCACCCGAA,4.22,3.27,0.0491,2.82,0.401,4.71,4.84,5.14,2.3,4.32
CCTATTAGTTGACCATAAGGGAAACCGAAGCTCG,0.0135,0.118,0.818,0.349,0.904,0.126,0.419,0.639,0.332,0.381
GCTTGGAGGACAAGGTCAGAGCTTTGTCCGTAGA,1.44,1.7,-0.316,1.03,-0.782,2.48,0.977,1.88,0.0499,1.35
TCTAGTTGGTCCAAGGTCACACACTCGAAATGCG,3.91,3.59,1.87,3.54,0.734,4.18,4.19,5.58,4.56,5.7
TGTGCTAGGTCAGTTGGTCAGCTAACGAGCTGCC,0.928,0.621,-0.546,-0.0513,0.565,1.23,0.656,1.19,-0.306,0.746
ATATGTAGTTTAAGGGTCATTCAGGTTGGTTCGC,4.61,4.11,2.99,4.07,1.53,5.03,6.25,6.64,5.02,6.74
CCTAGGTGGTCAAGGTCACACACGCTATAGGTAC,4.58,3.67,1.51,3.57,0.536,4.35,3.72,3.83,1.19,2.85
ACAGACAGCTGATGAAGGTAACTCAGGCTATCAT,-0.294,-0.43,-0.191,-0.692,-0.451,-0.305,0.649,-0.383,-0.233,0.0374
ACTATCAGTTGACTTAGGGCAACCGATACGACGC,0.0979,0.0623,0.0822,-0.0416,0.543,0.113,0.908,0.0453,0.141,0.385
ATCGTAAGGTCGACGAGGTGAGTATACACCGTTT,3.07,1.79,-0.0992,1.66,0.155,3.03,1.36,1.25,0.685,0.918
TTACCAAGGTGAGCTGAGGTAGTTGATCCAACTC,-0.711,-0.48,-0.742,-0.743,-1.03,0.16,-0.149,-0.0423,-0.136,-0.391
CTCGAAAGGTCCTGCTCAGGTGAGTATACCAAAC,0.485,0.0121,-0.23,0.151,-0.603,0.515,-0.342,0.119,-0.0279,-0.0509
TCATATAGCTAAAAGGTGAAAGTCGGTGTGGTAA,0.855,1.02,0.0787,1.2,-0.577,2.26,0.863,2.94,3.25,3.08
TCATATAGGTGATACAGGTGAAAGTCGGCATCTA,0.938,1.04,0.153,0.984,-0.0198,2.33,1.96,2.94,3.85,3.55
ACTCGGAGGACGAAGGTCAGAGCTACGCCAGTGA,0.736,1.2,-0.109,0.941,-0.551,2.3,2.67,3.52,1.07,3.02
TGTCAAAGTTCCAAGGTAACGTAAGTATCCACAC,0.32,0.139,-0.0669,0.284,0.0682,0.321,0.758,1.18,0.448,1.04
AATACAGGGTCATCGTAGGCCAGACTACGCACAG,7.17,6.52,2.16,5.02,1.46,6.05,6.77,6.04,2.96,4.83
GCTGCTAGGTCGGGTTGGTCAGCTAACGGGTACG,-0.105,-0.0902,-0.312,-0.21,-0.573,-0.124,-0.576,-0.344,-0.825,-0.553
CGTCCAAGGTCAGCAGGTCAGTGCAAGCGACGTG,5.87,3.79,0.73,2.8,-0.131,4.86,4.09,4.53,1.16,2.98
CATACAGGGTCAGCTAGGACAGAGTAGGGACGGC,4.48,2.8,-0.0468,2.29,0.178,4.13,3.16,2.87,0.481,1.76
CGTCGAAGGTCAGAGAGGTCAGTGAATGCCGAGT,6.25,5.11,3.28,4.34,0.365,4.79,3.57,4.39,1.28,3.06
TCTTGTAGATCAATAGGAGGTTAAGAAAGATCGA,0.54,1.36,0.474,0.851,0.157,1.36,0.389,1.57,2.93,2.25
CGTTCAAGGTCAGCAGGTCAGTGAAAGCGACGTG,6.5,4.34,0.93,3.38,0.134,5.37,5.07,5.47,1.95,4.09
